# Results: PubChem BioAssay (NCATS)
# Records with an inconclusive call do not appear. Where a call stands in place of a potency, no number is given. Calls of active or inactive are those of the source. Unless noted, the call rests on the fitted dose curve; in most records, active means well fitted curve in the direction sought with a large enough effect; inconclusive means small, poorly fitted or top-dose-only effect, or another doubt; inactive means no such curve, though single readings can be large; an effect the other way counts as inactive or inconclusive. Where a SMILES comes first, the peptide text is derived from it. Bridges are numbered along the chain shown (N, C = ends). [ ]: non-standard residue; d: D form. hArg = N=C(N)NCCCC[C@H](N)C(=O)O; Mpa = O=C(O)CCS
# Tests used:
# [1] = biological target: Voltage-gated inwardly rectifying potassium channel KCNH2 (Homo sapiens) (UniProt Q12809); assay: qHTS Assay for Small Molecule Inhibitors of the Human hERG Channel Activity (AID 588834);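 further: lower thallium flux fluorescence means stronger hERG block; nearly all actives have a fitted effect of over 50% in size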; further: potency means the concentration at half of the fitted maximal effect
# Summary of the method: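 Homogeneous FluxOR thallium flux assay using hERG-expressing U2OS cells (BacMam). Compound treatment about 10 minutes preceded stimulation; reduced fluorescence taken as channel block.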
# [2] = biological target: Peroxisome proliferator-activated receptor gamma (Homo sapiens) (UniProt P37231); assay: qHTS assay for small molecule agonists of peroxisome proliferator-activated receptor gamma signaling (AID 588536; active means well fitted curve in the direction sought with a large enough effect in the signal ratio, with a control signal flat, not every such curve was filed as active; the % refers to the signal ratio)
# Summary of the method: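 Using GeneBLAzer HEK293 cells, response was quantified by CCF4 fluorescence and normalized between basal DMSO (0%) and rosiglitazone 2 uM (100%); curves yielded half-maximal stimulation concentration and efficacy.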
# [3] = biological target: Vitamin D3 receptor (Homo sapiens) (UniProt P11473); assay: qHTS assay for small molecule antagonists of vitamin D receptor signaling (AID 588541; calls by dose curve;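 further: receptor activated by calcitriol during compound treatment; series mostly up to about 77 µM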)
# Summary of the method: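 VDR-UAS-bla HEK293T cells in 2% charcoal-stripped FBS were stimulated with 1-alpha,25-dihydroxyvitamin D3 (3 nM final) plus compound for 16 h at 37 C. The beta-lactamase CCF4 readout was normalized to 50 nM agonist and DMSO, and Hill fits gave IC50.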
# [4] = biological target: Vitamin D3 receptor (Homo sapiens) (UniProt P11473); assay: qHTS assay for small molecule agonists of vitamin D receptor signaling (AID 588543; calls by dose curve)
# Summary of the method: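 Measured: β-lactamase reporter activity (CCF4, 405 nm excitation, 460/530 nm emission) in HEK293T VDR-UAS-bla cells after 16 h compound exposure at 37 °C. Normalization against 50 nM 1α,25-dihydroxyvitamin D3 and DMSO; Hill-fit EC50.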
# [5] = qHTS assay for small molecule agonists of retinoid X receptor alpha signaling (AID 588544; calls by dose curve); conditions: HEK293T RXRa-UAS-bla, beta-lactamase reporter, 18 h; 530 nm emission
# [6] = biological target: Retinoic acid receptor RXR-alpha (Homo sapiens) (UniProt P19793); assay: as above
# [7] = biological target: Thyroid hormone receptor beta (Homo sapiens) (UniProt P10828); assay: qHTS assay for small molecule agonists of thyroid hormone receptor beta signaling (AID 588545; calls by dose curve)
# Summary of the method: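 Efficacy and EC50 values derive from Hill fits of qHTS titration data, normalized to 10 nM T3 and DMSO-only wells. HEK 293 reporter cells were stimulated for 18 hrs at 37 C, with beta-lactamase activity measured by CCF4 fluorescence.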
# [8] = qHTS assay for small molecule antagonists of retinoid X receptor alpha signaling (AID 588546; active means well fitted inhibition curve with a large enough effect in the signal ratio, with a control signal flat, not every such curve was filed as active; the % refers to the signal ratio;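 further: cells stimulated with 9-cis-retinoic acid as agonist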); conditions: HEK293T RXRa-UAS-bla, beta-lactamase ratio, antagonist mode; measured here: W530 green channel, cytotoxicity proxy
# Summary of the method: (§1)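 Beta-lactamase reporter inhibition, read as CCF4 fluorescence ratio (ex 405, em 460/530 nm) after 2 h at RT. HEK293T UAS-bla cells, 2500/well, were stimulated with 9-cis-RA at 500 or 100 nM final alongside test compound for 18 h at 37 C.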
# [9] = biological target: Retinoic acid receptor RXR-alpha (Homo sapiens) (UniProt P19793); assay: as above; conditions: HEK293T RXRa-UAS-bla, beta-lactamase ratio, antagonist mode
# Summary of the method: as §1
# [10] = S16 Schwann cell viability assay (CellTiter-Glo assay) (AID 624031);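 further: cellular ATP luminescence as a viability measure; series mostly up to about 58 µM; nearly all actives have a fitted effect of over 70% in size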
# Summary of the method: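 Luminescent ATP read-out (CellTiter-Glo) after 24 h compound exposure of native S16 rat Schwann cells at 37 °C. Signals were normalized between cell-free wells and DMSO-treated cells, set as 0% activity.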
# [11] = biological target: Peroxisome proliferator-activated receptor gamma (Homo sapiens) (UniProt P37231); assay: qHTS assay for small molecule antagonists of peroxisome proliferator-activated receptor gamma signaling (AID 588537; active means well fitted inhibition curve with a large enough effect in the signal ratio, with a control signal flat, not every such curve was filed as active; the % refers to the signal ratio;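 further: reporter cells co-stimulated with 50 nM rosiglitazone agonist during compound treatment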)
# Summary of the method: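 Fluorescence at 460 and 530 nm (405 nm excitation) reported beta-lactamase cleavage of CCF4 after 2 h room-temperature loading. HEK293 reporter cells in 1% charcoal/dextran-treated FBS had received compound and rosiglitazone for 16 h.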
# [12] = biological target: Thyroid hormone receptor beta (Homo sapiens) (UniProt P10828); assay: qHTS assay for small molecule antagonists of thyroid hormone receptor beta signaling (AID 588547; active means well fitted inhibition curve with a large enough effect in the signal ratio, with a control signal flat, not every such curve was filed as active; the % refers to the signal ratio;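 further: cells stimulated with 0.4 nM T3 agonist during compound exposure; series mostly up to about 77 µM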); conditions: TR-UAS-bla HEK293, beta-lactamase ratio, antagonist mode, 18 h
# Summary of the method: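 TR-UAS-bla GripTite HEK293 cells in 2% charcoal/dextran FBS medium; compounds 0.59 nM to 92 uM with T3 at 0.4nM final, 18 h at 37 C. Beta-lactamase read by CCF4 fluorescence (460/530 nm); Hill fits gave IC50 and efficacy.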
# [13] = biological target: Luciferin 4-monooxygenase (Photinus pyralis) (UniProt P08659); assay: Biochemical firefly luciferase enzyme assay for NPC (AID 624030);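 further: purified P. pyralis luciferase at 10 nM with luciferin and ATP substrate; series mostly up to about 59 µM; nearly all actives have a fitted effect of over 70% in size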
# Summary of the method: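 Purified P. pyralis luciferase at 10 nM in 50 mM Tris Acetate (final), luminescence read within 5 minutes of enzyme addition to compounds. Activity normalised to PTC124 versus DMSO; concentration-response curves classed by r2, magnitude and activity.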
# Vitamin D3 receptor (Homo sapiens), sequence (P11473 whole entry, looked up): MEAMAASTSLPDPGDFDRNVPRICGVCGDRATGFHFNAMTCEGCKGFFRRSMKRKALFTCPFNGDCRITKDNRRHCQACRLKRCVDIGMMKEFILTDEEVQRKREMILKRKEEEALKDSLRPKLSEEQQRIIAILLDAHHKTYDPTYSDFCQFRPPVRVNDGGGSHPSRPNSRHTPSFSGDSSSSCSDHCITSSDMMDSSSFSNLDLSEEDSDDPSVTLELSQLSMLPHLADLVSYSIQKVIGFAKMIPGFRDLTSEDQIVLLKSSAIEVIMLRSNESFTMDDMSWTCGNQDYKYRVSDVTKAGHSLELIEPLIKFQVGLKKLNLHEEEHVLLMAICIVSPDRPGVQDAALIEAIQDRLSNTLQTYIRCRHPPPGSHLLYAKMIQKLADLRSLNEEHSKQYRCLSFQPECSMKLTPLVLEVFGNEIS
# Luciferin 4-monooxygenase (Photinus pyralis), sequence (P08659 whole entry, looked up): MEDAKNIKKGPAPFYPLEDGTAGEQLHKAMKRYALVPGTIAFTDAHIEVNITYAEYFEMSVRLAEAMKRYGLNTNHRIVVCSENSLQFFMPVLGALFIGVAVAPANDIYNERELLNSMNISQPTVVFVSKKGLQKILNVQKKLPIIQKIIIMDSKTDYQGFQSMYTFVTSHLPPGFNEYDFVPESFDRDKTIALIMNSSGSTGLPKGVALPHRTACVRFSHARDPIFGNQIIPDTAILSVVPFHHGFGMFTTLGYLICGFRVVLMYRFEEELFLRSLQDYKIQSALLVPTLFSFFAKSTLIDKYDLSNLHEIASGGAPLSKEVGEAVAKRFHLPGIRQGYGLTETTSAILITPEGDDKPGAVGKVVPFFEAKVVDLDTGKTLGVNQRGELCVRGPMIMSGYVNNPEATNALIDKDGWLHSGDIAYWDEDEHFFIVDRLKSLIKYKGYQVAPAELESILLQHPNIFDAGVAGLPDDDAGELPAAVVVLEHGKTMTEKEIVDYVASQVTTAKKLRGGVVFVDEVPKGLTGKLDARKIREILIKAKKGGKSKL
# Voltage-gated inwardly rectifying potassium channel KCNH2 (Homo sapiens), sequence (Q12809 whole entry, looked up): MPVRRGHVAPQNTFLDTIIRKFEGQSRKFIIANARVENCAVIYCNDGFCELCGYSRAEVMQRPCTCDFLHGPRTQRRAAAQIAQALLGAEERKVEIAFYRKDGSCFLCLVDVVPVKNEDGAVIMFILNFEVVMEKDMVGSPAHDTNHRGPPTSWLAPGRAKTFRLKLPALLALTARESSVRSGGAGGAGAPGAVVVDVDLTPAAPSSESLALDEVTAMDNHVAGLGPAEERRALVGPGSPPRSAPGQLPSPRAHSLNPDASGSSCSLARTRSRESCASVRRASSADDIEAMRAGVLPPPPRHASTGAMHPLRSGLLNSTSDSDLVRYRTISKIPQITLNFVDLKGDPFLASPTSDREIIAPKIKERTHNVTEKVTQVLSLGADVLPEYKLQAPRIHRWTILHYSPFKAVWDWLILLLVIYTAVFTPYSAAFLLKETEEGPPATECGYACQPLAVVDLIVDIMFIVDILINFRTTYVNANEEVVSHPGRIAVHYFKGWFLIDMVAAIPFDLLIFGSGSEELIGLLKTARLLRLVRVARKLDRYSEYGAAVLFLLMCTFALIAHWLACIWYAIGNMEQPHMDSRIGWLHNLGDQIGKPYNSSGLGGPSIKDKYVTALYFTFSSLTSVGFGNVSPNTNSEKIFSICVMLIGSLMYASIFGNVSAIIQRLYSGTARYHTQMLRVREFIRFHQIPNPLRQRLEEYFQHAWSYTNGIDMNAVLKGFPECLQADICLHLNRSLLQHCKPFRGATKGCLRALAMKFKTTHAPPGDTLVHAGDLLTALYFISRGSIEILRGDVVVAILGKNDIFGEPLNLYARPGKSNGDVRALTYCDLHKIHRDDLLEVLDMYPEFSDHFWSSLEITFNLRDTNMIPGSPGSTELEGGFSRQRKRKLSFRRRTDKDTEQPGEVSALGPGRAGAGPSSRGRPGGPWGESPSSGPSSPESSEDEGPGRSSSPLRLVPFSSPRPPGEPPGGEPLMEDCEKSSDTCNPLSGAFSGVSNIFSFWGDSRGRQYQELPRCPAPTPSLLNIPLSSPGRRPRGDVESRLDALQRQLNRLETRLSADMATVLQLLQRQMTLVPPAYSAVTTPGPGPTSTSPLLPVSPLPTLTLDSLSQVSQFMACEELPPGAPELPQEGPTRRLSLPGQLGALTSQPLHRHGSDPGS
# Retinoic acid receptor RXR-alpha (Homo sapiens), sequence (P19793 whole entry, looked up): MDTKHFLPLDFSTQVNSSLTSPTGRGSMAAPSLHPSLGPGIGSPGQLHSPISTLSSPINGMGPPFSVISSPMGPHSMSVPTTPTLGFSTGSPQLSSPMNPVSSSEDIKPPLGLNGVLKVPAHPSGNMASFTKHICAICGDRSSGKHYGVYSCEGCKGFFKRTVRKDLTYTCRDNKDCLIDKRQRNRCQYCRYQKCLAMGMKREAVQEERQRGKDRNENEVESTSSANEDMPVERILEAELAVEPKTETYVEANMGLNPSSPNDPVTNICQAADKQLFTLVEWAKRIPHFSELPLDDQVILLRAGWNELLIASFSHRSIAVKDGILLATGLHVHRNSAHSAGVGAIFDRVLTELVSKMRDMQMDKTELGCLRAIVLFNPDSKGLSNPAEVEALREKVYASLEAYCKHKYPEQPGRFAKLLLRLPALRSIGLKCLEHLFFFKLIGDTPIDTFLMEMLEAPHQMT
# Peroxisome proliferator-activated receptor gamma (Homo sapiens), sequence (P37231 whole entry, looked up): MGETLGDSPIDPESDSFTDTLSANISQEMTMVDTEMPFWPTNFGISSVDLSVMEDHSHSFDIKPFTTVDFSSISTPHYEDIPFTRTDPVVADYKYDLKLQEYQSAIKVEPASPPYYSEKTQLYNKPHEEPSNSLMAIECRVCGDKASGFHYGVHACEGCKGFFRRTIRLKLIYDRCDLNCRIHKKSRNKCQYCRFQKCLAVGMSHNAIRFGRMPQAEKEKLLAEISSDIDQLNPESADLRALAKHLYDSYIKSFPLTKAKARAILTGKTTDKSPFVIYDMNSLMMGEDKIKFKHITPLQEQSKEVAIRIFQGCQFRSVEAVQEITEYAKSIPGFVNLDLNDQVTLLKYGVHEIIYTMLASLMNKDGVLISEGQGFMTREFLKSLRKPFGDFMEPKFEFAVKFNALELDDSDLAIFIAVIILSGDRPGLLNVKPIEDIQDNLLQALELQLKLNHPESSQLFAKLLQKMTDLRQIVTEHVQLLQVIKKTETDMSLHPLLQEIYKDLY
# Thyroid hormone receptor beta (Homo sapiens), sequence (P10828 whole entry, looked up): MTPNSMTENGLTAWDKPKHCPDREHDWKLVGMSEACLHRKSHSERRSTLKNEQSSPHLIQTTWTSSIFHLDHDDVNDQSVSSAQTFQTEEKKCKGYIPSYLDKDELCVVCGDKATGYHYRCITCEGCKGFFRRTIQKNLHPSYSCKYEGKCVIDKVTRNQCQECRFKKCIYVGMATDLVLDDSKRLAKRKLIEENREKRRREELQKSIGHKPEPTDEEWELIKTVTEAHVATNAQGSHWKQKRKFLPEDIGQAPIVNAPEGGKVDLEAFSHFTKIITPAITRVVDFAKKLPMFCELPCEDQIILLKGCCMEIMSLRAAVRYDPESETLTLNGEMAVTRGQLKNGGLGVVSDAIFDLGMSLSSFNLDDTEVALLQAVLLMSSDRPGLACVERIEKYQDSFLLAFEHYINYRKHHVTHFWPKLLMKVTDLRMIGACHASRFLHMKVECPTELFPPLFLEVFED
structure (smiles),measurement,setting,value
O=C(NCC(O)CO)c1c(I)c(C(=O)NCC(O)CO)c(I)c(N(CCO)C(=O)CO)c1I (centres undefined),Potency,[1],inactive
CN1C(=O)CC(c2ccccc2)C1=O (centres undefined),Potency,[1],inactive
CC(=O)OCC(=O)[C@@]1(O)CC[C@H]2[C@@H]3CCC4=CC(=O)C=C[C@]4(C)[C@@]3(F)[C@@H](O)C[C@@]21C,Potency,[1],inactive
CCCCOC(=O)c1ccc(N)cc1,outcome,[2],inactive
same,outcome,[3],inactive
same,outcome,[4],inactive
same,max response,[5],8.21%
same,outcome,[6],inactive
same,outcome,[7],inactive
same,max response,[8],-1.8%
same,max response,[9],-25.6% (inactive)
same,outcome,[10],inactive
CC1(C)[C@@H](OC(=O)CCC(=O)O)CC[C@]2(C)[C@H]3C(=O)C=C4[C@@H]5C[C@@](C)(C(=O)O)CC[C@]5(C)CC[C@@]4(C)[C@]3(C)CC[C@@H]12,Potency,[1],inactive
CC(=O)N1C[C@H](O)C[C@H]1C(=O)O,Potency,[1],inactive
O=C1c2cccc(O)c2C(=O)c2c(O)cccc21,outcome,[11],inactive
same,outcome,[4],inactive
same,activity change % (negative = inhibition),[12],-11.3% (inactive)
same,Potency,[1],inactive
same,Potency,[13],inactive
same,outcome,[10],inactive
CO[C@@]1(NC(=O)C(C(=O)O)c2ccc(O)cc2)C(=O)N2C(C(=O)O)=C(CSc3nnnn3C)CO[C@@H]21 (some centres undefined),Potency,[1],inactive
CC(C)=CCC[C@@](C)(O)[C@H]1CC=C(C)CC1,Potency,[1],inactive
CC[C@]12CCCN3CCc4c(n(c5ccccc45)[C@@](O)(C(=O)OC)C1)[C@@H]32,Potency,[1],398 nM (active)
COC(=O)N/N=C/c1c[n+]([O-])c2ccccc2[n+]1[O-],Potency,[1],inactive
CC1(C)S[C@@H]2[C@H](N=CN3CCCCCC3)C(=O)N2[C@H]1C(=O)O,Potency,[1],inactive
NS(=O)(=O)c1cc(-c2nn[nH]n2)c(NCc2cccs2)cc1Cl,Potency,[1],inactive
O=C(O)[C@@H]1[C@H]2C[C@H]3c4[nH]c5ccccc5c4CCN3C[C@@H]2CC[C@@H]1O,Potency,[1],inactive
CC(=O)N[C@H]1[C@H]([C@H](O)[C@H](O)CO)OC(C(=O)O)=C[C@@H]1N=C(N)N,Potency,[1],inactive
NS(=O)(=O)c1cc(C2(O)NC(=O)c3ccccc32)ccc1Cl (centres undefined),Potency,[1],inactive
COc1ccc(-c2cc(=O)c3c(O)cc(O[C@@H]4O[C@H](CO[C@@H]5O[C@@H](C)[C@H](O)[C@@H](O)[C@H]5O)[C@@H](O)[C@H](O)[C@H]4O)cc3o2)cc1O,Potency,[1],inactive
C[C@]1(Cn2ccnn2)[C@H](C(=O)O)N2C(=O)C[C@H]2S1(=O)=O,Potency,[1],inactive
CC(=O)N[C@@H](CC(C)C)C(=O)O,Potency,[1],inactive
CN[C@@H]1[C@@H](O)[C@@H](O[C@@H]2[C@H](O)[C@H](O[C@H]3OC(CN)=CC[C@H]3N)[C@@H](N)C[C@H]2N)OCC1(C)O (some centres undefined),Potency,[1],inactive
CCOC(=O)OC(C)OC(=O)[C@@H]1N2C(=O)[C@@H](NC(=O)[C@H](N)c3ccccc3)[C@H]2SC1(C)C (some centres undefined),Potency,[1],inactive
CC1(C)S[C@@H]2[C@H](NC(=O)C(C(=O)O)c3ccccc3)C(=O)N2[C@H]1C(=O)O (some centres undefined),Potency,[1],inactive
CCOc1ccccc1O[C@H](c1ccccc1)[C@H]1CNCCO1,Potency,[1],inactive
CN1CC(=O)NC1=N,Potency,[1],inactive
NC(=O)NC1NC(=O)NC1=O (centres undefined),Potency,[1],inactive
CCc1cccc(CC)c1NC(=O)CN(CC(=O)O)CC(=O)O,Potency,[1],inactive
same,Potency,[13],inactive
Nc1ncnc(Nc2ccccc2)n1,Potency,[1],inactive
same,Potency,[13],inactive
CC(=O)[C@@]1(O)CC[C@H]2[C@@H]3C[C@H](C)C4=CC(=O)C=C[C@]4(C)[C@@]3(F)[C@@H](O)C[C@@]21C,Potency,[1],inactive
Cn1c([N+](=O)[O-])cnc1COC(N)=O,Potency,[1],inactive
same,Potency,[13],inactive
C=CCN1C[C@H](C(=O)N(CCCN(C)C)C(=O)NCC)C[C@@H]2c3cccc4[nH]cc(c34)C[C@H]21,Potency,[1],inactive
Cc1cccc(C(=O)O)c1O,Potency,[1],inactive
same,Potency,[13],inactive
NCC1CCC(C(=O)Oc2ccc(CCC(=O)O)cc2)CC1 (centres undefined),Potency,[1],inactive
same,Potency,[13],inactive
C[n+]1ccccc1/C=N/O,Potency,[1],inactive
Nc1ncnc2c1ncn2[C@@H]1O[C@H](COP(=O)(O)O)[C@@H](O)[C@H]1O,Potency,[1],inactive
same,Potency,[13],inactive
same,outcome,[10],inactive
C[C@@H]1CCC[C@H](C)N1,Potency,[1],inactive
same,Potency,[13],inactive
COc1ccccc1Oc1c(NS(=O)(=O)c2ccc(C(C)(C)C)cc2)nc(-c2ncccn2)nc1OCCO,Potency,[1],inactive
same,Potency,[13],inactive
CN/C(=C\[N+](=O)[O-])NCCSCc1csc(CN(C)C)n1,Potency,[1],inactive
same,Potency,[13],inactive
NC(=O)[C@@H]1CSSCCC(=O)N[C@@H](CCCCN=C(N)N)C(=O)NCC(=O)N[C@@H](CC(=O)O)C(=O)N[C@@H](Cc2c[nH]c3ccccc23)C(=O)N2CCC[C@H]2C(=O)N1 ([Mpa][hArg]GDWPC-NH2; disulfide 1-7),Potency,[1],inactive
same,Potency,[13],inactive
O=C(CN1CCNCC1)NC1CCCCC1,Potency,[1],inactive
same,Potency,[13],inactive
same,outcome,[10],inactive
NC(=O)CC[C@@H](N)C(=O)O,Potency,[1],inactive
same,Potency,[13],inactive
CCN(CC)CCOC(=O)C(c1ccccc1)c1ccccc1,Potency,[1],2000 nM (active)
same,Potency,[13],inactive
OCC(O)CS (centres undefined),Potency,[1],inactive
same,Potency,[13],inactive
same,outcome,[10],inactive
CCCCCCCCCCOc1cc2c(=O)c(C(=O)OCC)c[nH]c2cc1OCC,Potency,[1],inactive
same,Potency,[13],inactive
